High-throughput results from PubChem BioAssay.
An excerpt weighted towards active compounds, which were near 7.7% of everything screened.
PD-1 reversal: activators reversing PD-1 mediated T-cell inhibition, primary screen, luminescence, primary human CD4 T cells, PD-L1 beads | CellTiter-Glo 96 h | activation, % (test concentration not listed) | 29,000 tested, under 10 active; call rule not given here;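 also: 0% = median vehicle wells and 100% = positive control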
Shh pathway inh: Hedgehog pathway signaling inhibitors, primary screen, luminescence, Shh-LIGHT2 cells, Gli-luciferase; Shh-LIGHT2 Gli-luciferase reporter, 30 h; inhibition, % (concentration not given with the values); actives 2.1% (n = 22,000);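 active = mean inhibition across valid replicates above about 65%, limit read from the data; inconclusive = mean under the limit, yet half or more replicates past it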;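 also: pathway switched on by Shh-conditioned medium diluted 1 in 25 in low serum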
NOMO-1 viab: NOMO-1 AML cell viability reduction, primary screen, STK33 inhibitor project, CellTiter-Glo luminescence. NOMO-1 AML viability, 72 h. actives 7.5% (n = 37,000). inhibition, % (no concentration beside the values). AID 2330, 2010; in the data active = inhibition above about 80%; inconclusive = no clear call, values can overlap the other calls
* = called active by the depositor; ? = inconclusive; · = not tested or not shown.

SMILES	PD-1 reversal	Shh pathway inh	NOMO-1 viab
C[C@@H]1C(=O)O[C@H]2[C@H]1CC[C@@]1(C)C=CC(=O)[C@@]3(C)O[C@@]213	-5	18	88*
COc1ccc(CCNCc2cc(Cl)cc(Cl)c2OC)cc1OC	-3	·	15
Cc1ccnc(NC(c2ccccc2[N+](=O)[O-])c2ccc3ccc(C)nc3c2O)c1 (stereo not drawn)	-15	·	124*
Cc1cc(C)cc(C(=O)OC2CC3CCC(C2)N3C)c1 (stereo not drawn)	4	14	36
CCCSP(=O)(OCC)SCCC	·	-44	-4
CCOC(=O)c1c(NC(=O)C2C(C)(C)C2(C)C)sc2c1CCC2	-12	-3	15
COc1cc2c3c(c1OC)-c1c(ccc(O)c1O)CC3N(C)CC2 (stereo not drawn)	0	-10	35
COc1cc([C@@H]2c3cc4c(cc3[C@H](OC(C)=O)[C@H]3COC(=O)[C@@H]23)OCO4)cc(OC)c1OC	·	8	108*
CC1C/C=C/C2C3OC3(C)C(C)C3C(Cc4ccccc4)NC(=O)C23OC(=O)O/C=C/C(C)(O)C1=O (stereo not drawn)	-26	44	93*
Oc1ccc2c3c1OC1[C@@H](O)CC[C@@]4(O)[C@@H](C2)N(CC2CCC2)CC[C@]314 (stereo partly drawn)	·	-1	3
C=C(C)[C@@H]1[C@H]2OC(=O)[C@@H]1[C@]1(O)C[C@H]3O[C@]34C(=O)O[C@H]2[C@]14C	·	-52	20
CC1=C2C[C@H]3[C@@H](CC=C4C[C@@H](O)CC[C@@]43C)[C@@H]2CC[C@]12O[C@@H]1C[C@H](C)CN[C@H]1[C@H]2C	·	89*	55
CC(C)(O)CCC(=O)[C@](C)(O)[C@H]1[C@H](O)C[C@@]2(C)[C@@H]3CC=C4C(C=C(O[C@@H]5O[C@H](CO)[C@@H](O)[C@H](O)[C@H]5O)C(=O)C4(C)C)[C@]3(C)C(=O)C[C@]12C (stereo partly drawn)	1	-5	-10
CC12CC[C@H]3C(CCC4(O)CC(O)CCC34O)C1(O)CCC2C1=CC(=O)OC1 (stereo partly drawn)	-2	-45	6
Cc1c(O)c(C(=O)O)c(O)c2c1[C@H](C)[C@@H](C)OC2=O	1	-4	-9
CCN1C[C@]2(C)CC[C@H](OC)[C@@]34C1[C@@]1(OCO[C@@]15C[C@H](OC)[C@H]1C[C@]3(O)[C@@H]5[C@H]1OC)[C@@H](OC(C)=O)[C@H]24	·	3	11
COc1ccc2c(c[n+](C)c3c4cc5c(cc4ccc23)OCO5)c1OC	-59	-9	142*
CCNC(=S)N1CCN(CC(=O)Nc2ccc(Cl)cc2C(=O)c2ccccc2)CC1	-5	·	4
CC1=CC(=O)C2=C(C)C[C@H](O)[C@@H]3[C@H](OC(=O)[C@H]3C)[C@H]12	·	-2	-13
COc1cc(C2c3cc4c(cc3CC3COC(=O)C32)OCO4)cc(OC)c1OC (stereo not drawn)	-9	80*	118*
CCOc1cc(CN2CCN(C(=O)COc3ccc(C)cc3)CC2)ccc1OC	1	8	27
CNC(=O)O/N=C(/C)SC	·	-28	-11
CN1CCC2=C[C@H](O)[C@H]3OC(=O)c4cc5c(cc4[C@H]3[C@@H]21)OCO5	·	-5	26
CCC(C)[C@H]1C(=O)O[C@H](C(C)C)C(=O)N(C)[C@@H](C(C)CC)C(=O)O[C@H](C(C)C)C(=O)N(C)[C@@H](C(C)CC)C(=O)O[C@H](C(C)C)C(=O)N1C (stereo partly drawn)	-14	104*	119*
Cc1cc(C(F)F)n2nc(C(=O)Nc3ccc(Cl)cc3C(=O)c3ccccc3)nc2n1	5	·	-21
SMILES	PD-1 reversal	Shh pathway inh	NOMO-1 viab
CCCCC/C=C\C/C=C\C/C=C\C/C=C\CCCC(N)=O	·	-26	8
C[C@@H](CO)NC(=O)C1C=C2c3cccc4[nH]cc(c34)C[C@H]2N(C)C1 (stereo partly drawn)	·	22	10
C[C@H]1O[C@@H](O[C@H]2[C@@H](O)C[C@H](O[C@H]3[C@@H](O)C[C@H](O[C@H]4CC[C@]5(C)C6CC[C@]7(C)[C@@H](C8=CC(=O)OC8)CC[C@]7(O)C6CC[C@@H]5C4)O[C@@H]3C)O[C@@H]2C)C[C@H](O)[C@@H]1O (stereo partly drawn)	·	-15	111*
Cc1cc(C(F)F)n2nc(C(=O)Nc3ccc4c(C(F)(F)F)cc(=O)oc4c3)nc2n1	-1	·	13
COC1=CC(=O)O[C@@H](CCc2ccc3c(c2)OCO3)C1	1	-6	13
CC(=O)Oc1ccc(/C=C/c2cc(OC(C)=O)cc(OC(C)=O)c2)cc1	·	-13	88*
C[C@H]1O[C@@H](O[C@H]2CC[C@]3(CO)C4CC[C@]5(C)[C@@H](C6=CC(=O)OC6)CC[C@]5(O)C4CC[C@H]3C2)[C@H](O)[C@H](O)[C@@H]1O (stereo partly drawn)	·	-21	·
CC(=O)OC1CCC2(C)C(CC[C@@H]3[C@@H]2CCC2(C)C(C4=CC(=O)OC4)CCC32O)C1 (stereo partly drawn)	-16	-5	109*
COCc1cc(OC(=O)N(C)C)nc2c1c(-c1cccs1)nn2C	-3	19	18
CC(=O)O[C@H]1CC[C@]2(C=O)[C@H]3CC[C@]4(C)[C@@H](C5=CC(=O)OC5)CC[C@]4(O)[C@@H]3CC[C@]2(O)C1	-23	4	124*
C[C@H]1CC[C@@H]2[C@@H](C)[C@H]3[C@H](C[C@H]4[C@@H]5CC=C6CC(O[C@@H]7O[C@H](CO)[C@@H](O)[C@H](O[C@@H]8O[C@H](CO)[C@@H](O)[C@H](O)[C@H]8O)[C@@H]7O[C@@H]7O[C@@H](C)[C@H](O)[C@@H](O)[C@H]7O)CC[C@]6(C)[C@H]5CC[C@]34C)N2C1 (stereo partly drawn)	-5	25	110*
CCN1C[C@]2(COC)CC[C@H](O)[C@]34C1[C@H](C[C@H]23)[C@@]1(O)C[C@H](OC)[C@H]2C[C@@H]4[C@@H]1[C@H]2OC(C)=O	·	-47	7
CC1(C)CC(=O)C2=C(C1)OC(N)=C(C(=O)OC(C)(C)C)C21C(=O)Nc2ccccc21 (stereo not drawn)	1	-32	15
